Exocytosis inh – blocks lytic granule exocytosis. inhibition, % at 10 µM. AID 651702. TALL-104 LAMP-1 surface exposure, flow cytometry; cells stimulated with thapsigargin and PMA. 360,000 tested, 0.66% active;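 active means inhibition above about 55%, limit read from the data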
M18AAP inhibitor – blocks P. falciparum M18 aspartyl aminopeptidase; 290,000 tested, 1.2% active; inhibition, % at 7.35 µM; recombinant PfM18AAP, H-Glu-NHMec fluorogenic cleavage;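 active means inhibition above the campaign mean inhibition over all tested compounds plus 3 SD, cut at about 28% in these data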;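 further: 0% = plate median of test compound wells and 100% = 2 mM ZnCl2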
SMARCA2 act – SMARCA2 function activation, primary screen; MG213 cells, MMTV-luciferase reporter, dexamethasone, overnight; activation, % at 9.1 µM; 370,000 tested, 1% active; in the data active means activation above about 7.8%;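 further: 0% = vehicle wells and 100% = reference activator wells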
beta cell repl – induces beta-cell replication in MIN6 cells; MIN6 cells proliferation, ATPlite luminescence, 48 h; cells starved in 0.2% serum; 100% = growth in 10% serum; proliferation, % at 10 µM; 330,000 tested, 0.29% active; AID 2380;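 active means compounds whose signal lies at least 3.5 SD above the mean of all wells on their plate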;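 further: 0% = DMSO-treated cells in low-serum medium and 100% = 10% serum control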
ALR inh – blocks human ALR sulfhydryl oxidase activity. purified ALR, DTT oxidation, H2O2 HRP-luminol luminescence. inhibition, % (no concentration beside the values). 290,000 tested, 3.8% active. AID 485317;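 active means mean replicate inhibition above about 79%, with every replicate also reaching it, limit read from the data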
Target sequence (P55789 whole entry, looked up): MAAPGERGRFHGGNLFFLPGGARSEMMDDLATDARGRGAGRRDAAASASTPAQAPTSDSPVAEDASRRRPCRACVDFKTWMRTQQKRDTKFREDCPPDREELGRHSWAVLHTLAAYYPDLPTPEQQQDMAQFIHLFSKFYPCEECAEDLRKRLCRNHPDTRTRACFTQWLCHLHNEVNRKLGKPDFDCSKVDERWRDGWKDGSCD
GASC-1 inh – human JMJD2C demethylase inhibition; Q9H3R0; 330,000 tested, 0.069% active; AID 2099; GST-JMJD2C(1-420) H3K9me3 demethylation, DELFIA europium; inhibition, % at 2.35 µM;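 active means more than half of a compound's replicate wells show inhibition beyond 50%, single wells judged on their own value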;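 further: signal counts dimethyl H3K9 product captured on neutravidin plate; 0% = median of DMSO wells and 100% = 0.3 times that DMSO median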
* = called active by the depositor; / = no result given. Sampled rows, rich in hits. Any-hit rate of the full collection: about 5.4%.

SMILES	Exocytosis inh	M18AAP inhibitor	SMARCA2 act	beta cell repl	ALR inh	GASC-1 inh
O=S1(=O)c2ccc(N3CCN(Cc4ccccc4F)CC3)cc2Oc2ccccc2CN1Cc1cn(Cc2ccc(F)cc2)nn1	/	/	1	/	/	/
COCCCN1C(=O)[C@H](CC(=O)NCC23CC4CC(CC(C4)C2)C3)[C@]2(C(=O)OC)CCCCC=C12	/	/	-3	/	/	/
COc1cccc(C=Nc2ccc3c(c2)OCCO3)c1O	-1	-2	/	-2	87*	60
C/C(=N\NC(=O)c1cc2ccccc2cc1O)c1cccs1	-15	18	4	-4	/	-11
Cc1cccc(N2CCN(C(=O)CCn3c(=O)[nH]c4ccsc4c3=O)CC2C)c1 (configuration not stated)	-5	5	-3	-1	99*	-1
CCN(CC)c1ccc(/C=C(/C#N)C(=O)NC(C)C)o1	1	8	2	-2	99*	3
CCC(C)N(C(=O)COC(=O)/C=C/c1ccc(O)c(OC)c1)C1CCS(=O)(=O)C1 (configuration not stated)	0	1	-4	0	94*	-7
Cc1nonc1C(=O)N1CCCC(N2CCN(c3ccc(F)cc3)CC2)C1 (configuration not stated)	4	-2	0	-4	98*	13
Cc1ccc(S(=O)(=O)NN2C(=O)/C(=C/c3cccn3C)SC2=S)cc1	/	-3	/	/	97*	-2
CC(=O)Nc1ccc(NC(=O)CSc2nnnn2-c2ccc(F)cc2)cc1	-1	-12	0	-1	98*	-20
Cc1ccc2nc(-c3ccc(CN4CCC(c5nc6ccccc6[nH]5)CC4)cc3)c(-c3ccccc3)nc2c1	/	/	5	/	/	/
Cc1ccc(NC(=S)N2CCC(c3ccc(C)cc3)C2)cc1 (configuration not stated)	-5	39*	2	-4	-5	10
O=C(CCN1CCOCC1)NNC(=S)NC(=O)c1ccccc1	11	24	-3	-3	99*	5
CCCCCN1CCCCC(NC(=O)C2CCCCC2)C1=O (configuration not stated)	/	/	-1	/	/	/
Nc1cccc(Nc2ccccc2)c1	-1	9	4	-2	99*	10
Cc1cc(=O)n2[nH]c(-c3ccc(Cl)cc3)cc2n1	-6	-5	7.8*	0	63	2
O=C(O)Cn1cc(C(=S)N2CCCCC2)c2ccccc21	-6	17	-3	-1	91*	-1
CCOC(=O)CC(=O)CSc1nc2ccc(C)cc2cc1C#N	-2	26	8.8*	-5	22	-2
COc1ccc(N/N=C(\C#N)C(=N)N2CCOCC2)cc1	11	-5	-2	-3	99*	-4
CCOC(=O)c1cnc2ccc(C)cc2c1Nc1ccc(N2CCOCC2)cc1	5	-26	-1	1	98*	-6
Cc1ccc(NC2CCCN(C(=O)c3ccnc(Cl)c3)C2)cc1C (configuration not stated)	-4	1	-1	4	96*	0
O=C(NC1CCCCN(Cc2cccc(Cl)c2)C1=O)c1cccs1 (configuration not stated)	/	/	-6	/	/	/
CC(=O)c1cc(-c2ccc(-c3cc(C(=O)O)c4ccccc4n3)cc2)c(=O)n2c1CCC2	/	/	-3	/	/	/
CC1OC(CC(=O)O)CC2=C1C(=O)c1c(O)cccc1C2=O (configuration not stated)	88*	/	-13	/	/	/
Cc1cc(NC(=O)CN2C(=O)NC(CC(C)C)C2=O)ccc1Br (configuration not stated)	-3	/	7	-5	0	-67
SMILES	Exocytosis inh	M18AAP inhibitor	SMARCA2 act	beta cell repl	ALR inh	GASC-1 inh
S=C(Nc1ccc2nsnc2c1)N1CCCCCC1	77*	10	3	-5	-21	4
Cc1noc(C)c1S(=O)(=O)N1CCCc2nc(-c3ccc(Br)cc3)ccc21	/	/	-2	/	/	/
Cc1nnc(NC(=O)CSc2nnc(-c3ccco3)o2)s1	1	29*	/	3	-4	-9
Cn1nc(-c2ccc(Cl)cc2)c2cc(C(=O)NCCCN3CCOCC3)sc21	9	7	/	-4	95*	23
CC1(C)CC(NC(=O)N2c3ccccc3Sc3ccccc32)CC(C)(C)N1	-2	-1	-1	-2	99*	-27
Cc1nn(-c2ccccc2)c(C)c1/C=N\NC(=O)CSc1nc2ccccc2n1Cc1ccc(Cl)cc1	/	/	2	/	/	/
CC(CCc1ccccc1)NCC(O)c1ccc(O)c(C(N)=O)c1 (configuration not stated)	-3	4	2	5	-4	4
CCCCc1ccc(NC(=O)CSC2=C(C#N)C(c3ccco3)C3=C(CCCC3=O)N2)cc1 (configuration not stated)	5	8	-2	-5	98*	11
O=C(OCc1cn(Cc2cccc(F)c2F)nn1)N1CCCC1	/	/	2	/	/	/
CCCCCc1ccc(NC(=O)OCCN2C(=O)CCC23CCC(c2ccccc2)CC3)cc1 (configuration not stated)	/	/	3	/	/	/
COc1ccc(N2CCN(C(=O)c3ccccc3N(C)S(=O)(=O)c3ccccc3)CC2)cc1	-2	-2	-1	-4	90*	1
COc1ccc(S(=O)(=O)N(CCc2ccccc2)CC(=O)N2CCOCC2)cc1	0	-9	5	0	99*	-3
O=C(Nc1ccccc1C(=O)N/N=C/c1ccccc1)c1ccco1	8	12	0	-5	-11	6
OC(Cn1cncn1)c1ccc(Cl)cc1 (configuration not stated)	-1	13	-1	0	-3	0
CC(C)C[C@H](NC(=O)c1nccs1)C(=O)N1CCC[C@H]1C(=O)NCc1ccccc1	/	/	0	/	/	/
CCCCCCCCN1C(=O)[C@@H](CC(=O)N2CCN(C(=O)OCC)CC2)C[C@@]2(C(=O)OC)C1=C[C@H](C(C)C)O[C@@H]2C1CC1	/	/	-3	/	/	/
CCN1CCN(c2c(S(=O)(=O)c3ccc(Cl)cc3)cnc3ccccc23)CC1	/	/	1	/	/	/
COc1cc([N+](=O)[O-])ccc1NC(=O)NNC(=O)CCc1ccccc1	5	0	2	-4	-8	2
CCCc1c(O)nc(SCC(=O)O)[nH]c1=O	-3	-1	1	-3	40	4
Nc1[nH]c(C(=O)c2ccc(Br)cc2)c(-c2cccc3ccccc23)c1C(=O)NCCc1c[nH]c2ccccc12	/	/	-5	/	/	/

Compound activity (PubChem)
